Experimental findings from PubChem BioAssay (NCI) are described below.

Some test systems named below: NCI-H23 lung; NCI-H226 lung; NCI-H322M lung; HOP-62 NSCLC; NCI-H460 lung; NCI-H522 lung; A549/ATCC NSCLC; 786-0 renal; COLO 205 colon; DU-145 prostate; K-562 leukemia; MALME-3M melanoma; MDA-MB-231 breast; RXF 393 renal; SF-268 CNS; SF-295 CNS; SF-539 CNS; UACC-257 melanoma; M14 melanoma.
Assay in all cases: NCI-60 one-dose screen, 48 h (100 = growth as untreated, 0 = no growth, -100 = all killed)
Conditions in all cases: 10 µM unless noted

Compounds without any hit were thinned out: in the full panel of roughly 83,000, 20% have a hit.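 Plates (96-well) were seeded with cells, treated with compound at one concentration, and incubated for 48 hours before percent growth was determined.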 Unmarked numbers belong to inactive results. Calls of active or inactive are those of the source. Rule for the calls: active = growth percent below 10; inactive = the rest.

Turning to `OC(c1ccccc1)c1ccccn1` (stereo unspecified), the growth is 107% in the experiment on NCI-H23 lung; 97.8% with NCI-H226 lung; 102% with NCI-H322M lung; 104% in the experiment with HOP-62 NSCLC; 107% in the experiment on NCI-H460 lung; 84.6% in the experiment with NCI-H522 lung. The growth with A549/ATCC NSCLC is 77.1%; with 786-0 renal it was 97.2%; in the experiment with COLO 205 colon, 108%; with DU-145 prostate it was 110%; with K-562 leukemia, 94.3%; in the experiment on MALME-3M melanoma, 113%. Moreover, the growth in the experiment on MDA-MB-231 breast is 105%; with RXF 393 renal it was 104%; in the experiment on SF-268 CNS, 102%; in the experiment on SF-295 CNS, 101%; in the experiment with SF-539 CNS, 97.7%; with UACC-257 melanoma it was 90.5%. Also, the growth in the experiment with M14 melanoma is 96.1%.
In the case of `CN(C)C(=O)OCc1nc2c(N3CCOCC3)nc(-c3ccccc3)nc2n1C`, the growth was -67.3% (active) with NCI-H23 lung; -66.1% (active) in the experiment on NCI-H226 lung; 53.4% in the experiment on NCI-H322M lung; -46.9% (active) in the experiment on HOP-62 NSCLC; -71.8% (active) in the experiment with NCI-H460 lung; -46.8% (active) in the experiment with NCI-H522 lung. Also, the growth in the experiment with A549/ATCC NSCLC is -29.6% (active); with 786-0 renal it was -71.3% (active); in the experiment on COLO 205 colon, -70.5% (active); with DU-145 prostate, -74.4% (active); in the experiment with K-562 leukemia, 5.32% (active); in the experiment on MALME-3M melanoma it was -92.8% (active). Further, the growth with MDA-MB-231 breast is -86.5% (active); in the experiment with SF-268 CNS, -59.9% (active); in the experiment on SF-295 CNS it was 29.9%; with SF-539 CNS, -98.3% (active); with UACC-257 melanoma, -65.4% (active).
In the case of `Clc1ccc(C2CC(c3cccc(Nc4ccncc4)c3)=NN2c2cc(Cl)cc(Cl)c2)cc1` (stereo unspecified), the growth with NCI-H23 lung is 79.6%; in the experiment on NCI-H226 lung, 88.7%; in the experiment on NCI-H322M lung, 81.6%; with HOP-62 NSCLC, 68.5%; in the experiment on NCI-H460 lung it was -68% (active); in the experiment with NCI-H522 lung, 89.1%. Also, the growth with A549/ATCC NSCLC was 47.6%; with 786-0 renal, -88.5% (active); in the experiment on COLO 205 colon, -58% (active); in the experiment with DU-145 prostate, 48%; in the experiment with K-562 leukemia, 1.88% (active); in the experiment with MALME-3M melanoma, 62.8%. Moreover, the growth with MDA-MB-231 breast is 71.5%; in the experiment on SF-268 CNS, 83.8%; in the experiment on SF-295 CNS it was 70.5%; in the experiment with SF-539 CNS, 81.9%; with UACC-257 melanoma, 88.8%; in the experiment with M14 melanoma, -63.9% (active).
Consider `O=C(NCCN1CCOCC1)OCc1nc2nc(Cl)nc(N3CCOCC3)c2[nH]1`, for which the growth in the experiment with NCI-H23 lung is 26.3%; in the experiment on NCI-H226 lung, 62.6%; with NCI-H322M lung, 42.4%; in the experiment with HOP-62 NSCLC, 32.5%; in the experiment with NCI-H460 lung it was 9.27% (active); in the experiment with NCI-H522 lung it was -29.8% (active). The growth with 786-0 renal is 58.1%; in the experiment on COLO 205 colon, 110%; in the experiment on DU-145 prostate it was 8.23% (active); with K-562 leukemia, 6.62% (active); in the experiment with MALME-3M melanoma it was 50%; in the experiment with MDA-MB-231 breast, 22.9%. In addition, the growth in the experiment with SF-268 CNS was 27%; in the experiment on SF-295 CNS it was 94.6%; with SF-539 CNS, -15.8% (active); in the experiment on UACC-257 melanoma, 69.2%; in the experiment on M14 melanoma it was 9.49% (active).
For `COc1ccccc1Nc1cc(O)c2c(=O)cc(-c3ccccc3)oc2c1`, the growth in the experiment on NCI-H23 lung is 51.5%; with NCI-H226 lung, 76.8%; with NCI-H322M lung, 80.1%; in the experiment on HOP-62 NSCLC, 35.6%; with NCI-H460 lung, 11.4%; in the experiment with NCI-H522 lung, 7.64% (active). Further, the growth is 33.7% with A549/ATCC NSCLC; 49.2% with 786-0 renal; 76.8% in the experiment on COLO 205 colon; 45.6% in the experiment with DU-145 prostate; 11.6% in the experiment with K-562 leukemia; 44.1% with MALME-3M melanoma. The growth with MDA-MB-231 breast was 39.2%; in the experiment on SF-268 CNS, 44.9%; in the experiment with SF-295 CNS, 25.9%; in the experiment on SF-539 CNS, 28.3%; in the experiment with UACC-257 melanoma, 54%.
Consider `CC(O)/C=C/C=C/C(O)CC/C=C/C(=O)NCC(C)(C)O` (stereo unspecified), for which the growth with NCI-H23 lung is 95.3%; in the experiment on NCI-H226 lung it was 108%; in the experiment with NCI-H322M lung it was 106%; in the experiment with HOP-62 NSCLC, 110%; with NCI-H460 lung, 101%; in the experiment on NCI-H522 lung, 79.4%. Also, the growth is 96.1% with A549/ATCC NSCLC; 109% with 786-0 renal; 118% with COLO 205 colon; 106% in the experiment with DU-145 prostate; 72.8% in the experiment on K-562 leukemia; 112% in the experiment with MALME-3M melanoma. Further, the growth in the experiment with MDA-MB-231 breast is 111%; with RXF 393 renal it was 121%; with SF-268 CNS it was 108%; with SF-295 CNS, 107%; in the experiment with SF-539 CNS, 109%; in the experiment with UACC-257 melanoma, 91.5%. Also, the growth in the experiment on M14 melanoma was 101%.
As for `COc1cccc2c1C(=O)c1c(O)c3c(c(O)c1C2=O)C[C@@](O)(C(=O)CO)C[C@@H]3O[C@H]1C[C@H](N)[C@@H](O)[C@H](C)O1`, the growth in the experiment with NCI-H23 lung is -25% (active); with NCI-H226 lung, -41.8% (active); with NCI-H322M lung, 13.6%; with HOP-62 NSCLC, -18% (active); in the experiment with NCI-H460 lung it was 1.64% (active); in the experiment with NCI-H522 lung, -55.2% (active). Besides, the growth with A549/ATCC NSCLC is -22.5% (active); in the experiment on 786-0 renal, 12.1%; in the experiment with COLO 205 colon, -86.6% (active); in the experiment on DU-145 prostate, -26.8% (active); in the experiment on K-562 leukemia, 1.44% (active); with MALME-3M melanoma, -50.7% (active). The growth in the experiment on MDA-MB-231 breast is 1.94% (active); in the experiment with SF-268 CNS, -15.4% (active); with SF-295 CNS, -16.1% (active); in the experiment on SF-539 CNS, -23.9% (active); with UACC-257 melanoma, -49.3% (active); with M14 melanoma it was -47.4% (active).
For `Cn1c2c(Cl)c(Cl)ccc2c2cc(N)[nH]c(=O)c21`, the growth in the experiment on NCI-H23 lung is 76.2%; in the experiment on NCI-H226 lung, 59.2%; in the experiment on NCI-H322M lung it was 103%; with HOP-62 NSCLC, 51.3%; in the experiment with NCI-H460 lung, 81.9%; in the experiment on NCI-H522 lung, 92.4%. Besides, the growth with A549/ATCC NSCLC was 15.1%; in the experiment with 786-0 renal, 70.2%; with COLO 205 colon, 92.1%; in the experiment on DU-145 prostate, 84.2%; in the experiment on MALME-3M melanoma, 102%; with MDA-MB-231 breast, 68.5%. Besides, the growth with SF-268 CNS was 80.9%; with SF-295 CNS, 53.7%; in the experiment with SF-539 CNS, 82.8%; with UACC-257 melanoma it was 97.9%; with M14 melanoma, 97.8%.
With `CCCCCOc1ccc(/C=N/Nc2cc(C)nc3ccc(Br)cc23)cc1`, the growth is 75.1% in the experiment on NCI-H23 lung; 91.5% in the experiment with NCI-H226 lung; 65.1% in the experiment on NCI-H322M lung; 58.1% with HOP-62 NSCLC; -57.9% (active) in the experiment on NCI-H460 lung; 1.99% (active) with NCI-H522 lung. Besides, the growth was 2.38% (active) with A549/ATCC NSCLC; -90.9% (active) with 786-0 renal; -50.4% (active) with COLO 205 colon; 0.579% (active) in the experiment on DU-145 prostate; -19.6% (active) with K-562 leukemia; -35.9% (active) in the experiment on MALME-3M melanoma. For the same compound, the growth in the experiment on MDA-MB-231 breast is -51.4% (active); in the experiment on RXF 393 renal, -82.9% (active); in the experiment on SF-268 CNS, 87.2%; in the experiment with SF-295 CNS, -84.8% (active); in the experiment on SF-539 CNS, -83.7% (active); in the experiment with UACC-257 melanoma it was 102%. In the experiment on M14 melanoma, the growth was 15.5%.
Consider `CCCCCCCCCCCCCCCCCCOc1ccccc1N`, for which the growth is 87.8% in the experiment on NCI-H23 lung; 97.6% in the experiment with NCI-H226 lung; 81.7% in the experiment with NCI-H322M lung; 90.9% in the experiment with HOP-62 NSCLC; 47.6% in the experiment on NCI-H460 lung; 3.78% (active) in the experiment with NCI-H522 lung. The growth in the experiment on A549/ATCC NSCLC was 25.5%; with 786-0 renal, 25%; in the experiment on COLO 205 colon, 46.3%; with DU-145 prostate, 62%; in the experiment on K-562 leukemia it was 86.6%; with MALME-3M melanoma, 102%. Further, the growth in the experiment with MDA-MB-231 breast was 24.7%; with SF-268 CNS, 56.6%; with SF-295 CNS it was 54.3%; in the experiment with SF-539 CNS it was 20.5%; in the experiment on UACC-257 melanoma it was 55.4%; in the experiment with M14 melanoma, 72.9%.
As to `CCN(CC)CCCC(C)Nc1c2c(nc3ccc(OC)cc13)CCCC2` (stereo unspecified), the growth in the experiment with NCI-H23 lung was 87.7%; with NCI-H226 lung, 97.3%; in the experiment with NCI-H322M lung it was 90.6%; in the experiment with HOP-62 NSCLC, 87.6%; in the experiment on NCI-H460 lung, 92.7%; in the experiment on NCI-H522 lung, 112%. In addition, the growth in the experiment on A549/ATCC NSCLC was 108%; in the experiment with 786-0 renal, 90.2%; in the experiment with DU-145 prostate it was 111%; in the experiment with K-562 leukemia, 79.9%; in the experiment with MALME-3M melanoma it was 118%; in the experiment with MDA-MB-231 breast, 79.8%. For the same compound, the growth is 86.2% in the experiment on SF-268 CNS; 78% with SF-295 CNS; 89.8% in the experiment with SF-539 CNS; 112% in the experiment with UACC-257 melanoma; 100% in the experiment on M14 melanoma.
